Measurements reported in PubChem BioAssay AID1159580 (chemical genetic matrix, 2015).
Among all 5,500 compounds or so, about 2,000 (36%) were called active. Roughly 18% stayed inconclusive and do not appear here. Some of the results follow. Values without a mark were called inactive. Rule as the data show it: active = normalized growth mostly below about 0.91 (no sharp cut-off); inconclusive = no clear call, values can overlap the other calls; inactive = mostly above about 0.92.

Experiment: chemical genetic growth profiling, strain panel (AID 1159580);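 also: tested at 20 µM; growth read once vehicle control cultures reached saturation at 30 °C; 1 = growth at the plate median or of vehicle wells; lower values mean less growth of the strain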
Details: growth OD
[1] = S. cerevisiae deletion strains, locus YDL101C, strain DUN1, active compounds read low
[2] = S. cerevisiae deletion strains, locus YHR030C, strain SLT2, active compounds read low

## CCOC(=O)NC(=S)NC12CC3CC(CC(C3)C1)C2
S. cerevisiae deletion strains, locus YAR019C, strain CDC15, active compounds read low
  normalized growth: 0.978
S. cerevisiae deletion strains, locus YBL105C, strain PKC1, active compounds read low
  normalized growth: 0.983
S. cerevisiae deletion strains, locus YBR135W, strain CKS1, active compounds read low
  normalized growth: 0.977
S. cerevisiae deletion strains, locus YBR136W, strain MEC1, active compounds read low
  normalized growth: 0.962
S. cerevisiae deletion strains, locus YBR160W, strain CDC28, active compounds read low
  normalized growth: 0.984
S. cerevisiae deletion strains, locus YDL017W, strain CDC7, active compounds read low
  normalized growth: 0.982
S. cerevisiae deletion strains, locus YDL028C, strain MPS1, active compounds read low
  normalized growth: 0.978
[1]
  normalized growth: 0.979
S. cerevisiae deletion strains, locus YDL108W, strain KIN28, active compounds read low
  normalized growth: 0.957
S. cerevisiae deletion strains, locus YDL132W, strain cdc53, active compounds read low
  normalized growth: 0.971
S. cerevisiae deletion strains, locus YDL214C, strain PRR2, active compounds read low
  normalized growth: 0.875
S. cerevisiae deletion strains, locus YDR052C, strain DBF4, active compounds read low
  normalized growth: 0.993
S. cerevisiae deletion strains, locus YDR054C, strain cdc34, active compounds read low
  normalized growth: 0.967
S. cerevisiae deletion strains, locus YDR226W, strain ADK1, active compounds read low
  normalized growth: 0.975
S. cerevisiae deletion strains, locus YDR477W, strain SNF1, active compounds read low
  normalized growth: 0.894
S. cerevisiae deletion strains, locus YER123W, strain YCK3, active compounds read low
  normalized growth: 0.827
S. cerevisiae deletion strains, locus YER133W, strain GLC7, active compounds read low
  normalized growth: 0.86
S. cerevisiae deletion strains, locus YFL009W, strain cdc4, active compounds read low
  normalized growth: 0.972
S. cerevisiae deletion strains, locus YFL029C, strain CAK1, active compounds read low
  normalized growth: 0.974
S. cerevisiae deletion strains, locus YFR003C, strain YPI1, active compounds read low
  normalized growth: 0.981
S. cerevisiae deletion strains, locus YFR019W, strain FAB1, active compounds read low
  normalized growth: 0.955
S. cerevisiae deletion strains, locus YFR028C, strain CDC14, active compounds read low
  normalized growth: 0.97
S. cerevisiae deletion strains, locus YGR040W, strain KSS1, active compounds read low
  normalized growth: 0.872
S. cerevisiae deletion strains, locus YGR052W, strain FMP48, active compounds read low
  normalized growth: 0.947
S. cerevisiae deletion strains, locus YGR092W, strain DBF2, active compounds read low
  normalized growth: 0.787
[2]
  normalized growth: 0.897
S. cerevisiae deletion strains, locus YHR079C, strain IRE1, active compounds read low
  normalized growth: 0.915
S. cerevisiae deletion strains, locus YHR082C, strain KSP1, active compounds read low
  normalized growth: 0.946
S. cerevisiae deletion strains, locus YHR205W, strain SCH9, active compounds read low
  normalized growth: 0.965
S. cerevisiae deletion strains, locus YIL147C, strain SLN1, active compounds read low
  normalized growth: 0.981
S. cerevisiae deletion strains, locus YJL095W, strain BCK1, active compounds read low
  normalized growth: 0.964
S. cerevisiae deletion strains, locus YJL128C, strain PBS2, active compounds read low
  normalized growth: 0.953
S. cerevisiae deletion strains, locus YJL157C, strain FAR1, active compounds read low
  normalized growth: 0.865
S. cerevisiae deletion strains, locus YJR016C, strain ILV3, active compounds read low
  normalized growth: 0.985
S. cerevisiae deletion strains, locus YJR066W, strain TOR1 (second series), active compounds read low
  normalized growth: 0.789
S. cerevisiae deletion strains, locus YJR066W, strain TOR1, active compounds read low
  normalized growth: 0.903
S. cerevisiae deletion strains, locus YKL048C, strain ELM1, active compounds read low
  normalized growth: 0.968
S. cerevisiae deletion strains, locus YKL067W, strain YNK1, active compounds read low
  normalized growth: 0.896
S. cerevisiae deletion strains, locus YKL101W, strain HSL1, active compounds read low
  normalized growth: 0.923
S. cerevisiae deletion strains, locus YKL193C, strain SDS22, active compounds read low
  normalized growth: 0.982
S. cerevisiae deletion strains, locus YKL203C, strain TOR2, active compounds read low
  normalized growth: 0.958
S. cerevisiae deletion strains, locus YLR113W, strain HOG1, active compounds read low
  normalized growth: 0.926
S. cerevisiae deletion strains, locus YLR133W, strain CKI1, active compounds read low
  normalized growth: 0.934
S. cerevisiae deletion strains, locus YLR403W, strain SFP1, active compounds read low
  normalized growth: 0.851
S. cerevisiae deletion strains, locus YML070W, strain DAK1, active compounds read low
  normalized growth: 0.878
S. cerevisiae deletion strains, locus YMR001C, strain CDC5, active compounds read low
  normalized growth: 0.973
S. cerevisiae deletion strains, locus YMR205C, strain PFK2 (second series), active compounds read low
  normalized growth: 0.917
S. cerevisiae deletion strains, locus YMR277W, strain FCP1, active compounds read low
  normalized growth: 0.977
S. cerevisiae deletion strains, locus YNL006W, strain LST8, active compounds read low
  normalized growth: 0.971
S. cerevisiae deletion strains, locus YNL020C, strain ARK1, active compounds read low
  normalized growth: 0.901
S. cerevisiae deletion strains, locus YNL161W, strain CBK1, active compounds read low
  normalized growth: 0.987
S. cerevisiae deletion strains, locus YNL183C, strain NPR1, active compounds read low
  normalized growth: 0.939
S. cerevisiae deletion strains, locus YNL207W, strain RIO2, active compounds read low
  normalized growth: 0.97
S. cerevisiae deletion strains, locus YNL222W, strain SSU72, active compounds read low
  normalized growth: 0.982
S. cerevisiae deletion strains, locus YNL307C, strain MCK1 (second series), active compounds read low
  normalized growth: 0.881
S. cerevisiae deletion strains, locus YOL078W, strain AVO1, active compounds read low
  normalized growth: 0.972
S. cerevisiae deletion strains, locus YOL136C, strain PFK27, active compounds read low
  normalized growth: 0.898
S. cerevisiae deletion strains, locus YOR061W, strain CKA2, active compounds read low
  normalized growth: 0.845
S. cerevisiae deletion strains, locus YOR119C, strain RIO1, active compounds read low
  normalized growth: 0.934
S. cerevisiae deletion strains, locus YOR231W, strain MKK1, active compounds read low
  normalized growth: 0.926
S. cerevisiae deletion strains, locus YOR329C, strain SCD5, active compounds read low
  normalized growth: 0.984
S. cerevisiae deletion strains, locus YPL031C, strain PHO85, active compounds read low
  normalized growth: 0.87
S. cerevisiae deletion strains, locus YPL153C, strain RAD53, active compounds read low
  normalized growth: 0.863
S. cerevisiae deletion strains, locus YPL204W, strain HRR25, active compounds read low
  normalized growth: 0.876
S. cerevisiae deletion strains, locus YPL209C, strain IPL1, active compounds read low
  normalized growth: 0.981
S. cerevisiae deletion strains, locus YPL256C, strain CLN2, active compounds read low
  normalized growth: 1
S. cerevisiae deletion strains, locus YPR025C, strain CCL1, active compounds read low
  normalized growth: 0.982
S. cerevisiae deletion strains, locus YPR106W, strain ISR1, active compounds read low
  normalized growth: 0.992
S. cerevisiae deletion strains, locus YPR111W, strain DBF20, active compounds read low
  normalized growth: 0.996
S. cerevisiae deletion strains, strain NNK1, active compounds read low
  normalized growth: 0.988
S. cerevisiae deletion strains, strain TSCII, active compounds read low
  normalized growth: 0.971

## CCOC(=O)c1cc(-c2ccc(N)cc2)oc1C
S. cerevisiae deletion strains, locus YAL013W, strain DEP1, active compounds read low
  normalized growth: 0.943
S. cerevisiae deletion strains, locus YBR229C, strain ROT2, active compounds read low
  normalized growth: 0.95
S. cerevisiae deletion strains, locus YCL061C, strain MRC1, active compounds read low
  normalized growth: 0.891 (active)
[1]
  normalized growth: 0.927
S. cerevisiae deletion strains, locus YDL134C, strain PPH21, active compounds read low
  normalized growth: 0.939
S. cerevisiae deletion strains, locus YDR150W, strain NUM1, active compounds read low
  normalized growth: 0.822
S. cerevisiae deletion strains, locus YEL061C, strain CIN8, active compounds read low
  normalized growth: 0.59 (active)
S. cerevisiae deletion strains, locus YGR078C, strain PAC10, active compounds read low
  normalized growth: 0.942
S. cerevisiae deletion strains, locus YGR229C, strain SMI1, active compounds read low
  normalized growth: 0.964
[2]
  normalized growth: 0.351 (active)
S. cerevisiae deletion strains, locus YHR087W, strain rtc3, active compounds read low
  normalized growth: 0.96
S. cerevisiae deletion strains, locus YJR043C, strain POL32, active compounds read low
  normalized growth: 0.952
S. cerevisiae deletion strains, locus YJR075W, strain HOC1, active compounds read low
  normalized growth: 0.963
S. cerevisiae deletion strains, locus YKL190W, strain CNB1, active compounds read low
  normalized growth: 0.869 (active)
S. cerevisiae deletion strains, locus YLR039C, strain RIC1, active compounds read low
  normalized growth: 0.414 (active)
S. cerevisiae deletion strains, locus YLR058C, strain SHM2 (second series), active compounds read low
  normalized growth: 0.961
S. cerevisiae deletion strains, locus YLR085C, strain ARP6, active compounds read low
  normalized growth: 0.458 (active)
S. cerevisiae deletion strains, locus YLR262C, strain YPT6, active compounds read low
  normalized growth: 0.385 (active)
S. cerevisiae deletion strains, locus YML094W, strain GIM5, active compounds read low
  normalized growth: 0.806 (active)
S. cerevisiae deletion strains, locus YMR219W, strain ESC1, active compounds read low
  normalized growth: 0.959
S. cerevisiae deletion strains, locus YMR263W, strain SAP30, active compounds read low
  normalized growth: 0.889
S. cerevisiae deletion strains, locus YMR307W, strain GAS1, active compounds read low
  normalized growth: 0.548 (active)
S. cerevisiae deletion strains, locus YNL153C, strain GIM3, active compounds read low
  normalized growth: 0.66 (active)
S. cerevisiae deletion strains, locus YNL298W, strain CLA4 (second series), active compounds read low
  normalized growth: 0.783 (active)
S. cerevisiae deletion strains, locus YNL322C, strain KRE1, active compounds read low
  normalized growth: 0.973
S. cerevisiae deletion strains, locus YNR030W, strain Alg12, active compounds read low
  normalized growth: 0.885 (active)
S. cerevisiae deletion strains, locus YPL055C, strain LGE1, active compounds read low
  normalized growth: 0.749 (active)
S. cerevisiae deletion strains, locus YPL241C, strain CIN2, active compounds read low
  normalized growth: 0.483 (active)
S. cerevisiae deletion strains, locus YPR135W, strain CTF4, active compounds read low
  normalized growth: 0.611 (active)
S. cerevisiae strains, strain wild type, active compounds read low
  normalized growth: 0.923
